PAFAH2 inh: inhibitors of human PAFAH2; Q99487; recombinant PAFAH2, FP-rhodamine activity probe, fluorescence polarization; inhibition, % at 3.39 µM; actives 0.99% (n = 340,000); AID 492956;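 active = inhibition above the mean over all tested compounds plus 3 SD, cut at about 30% in these data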;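 note: inhibitors block probe labeling of enzyme so polarization drops; 0% = enzyme with DMSO and 100% = wells lacking PAFAH2 protein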
PME-1 inh: blocks human protein phosphatase methylesterase 1; Q9Y570; recombinant PME-1, FP-Rh probe fluorescence polarization; inhibition, % at 5.9 µM; actives 0.53% (n = 320,000);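 active = inhibition above the campaign mean of all compounds plus 3 SD, cut at about 26% in these data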;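 note: competitive labeling of PME-1 active site by serine hydrolase directed probe; 0% = PME-1 with DMSO and 100% = wells lacking PME-1 enzyme; inhibitors block probe labeling so polarization falls and inhibition rises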
PAFAH1B3 inh: inhibitors of human PAFAH1B3; Q15102; inhibition, % at 3.39 µM; recombinant PAFAH1B3, FP-rhodamine probe, fluorescence polarization; actives 0.28% (n = 340,000);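 active = inhibition above the screen-wide average of all tested compounds plus 3 SD, cut at about 25% in these data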;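 note: 0% = enzyme with DMSO only and 100% = wells lacking PAFAH1B3 protein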
Target sequence (Q15102 whole entry, looked up): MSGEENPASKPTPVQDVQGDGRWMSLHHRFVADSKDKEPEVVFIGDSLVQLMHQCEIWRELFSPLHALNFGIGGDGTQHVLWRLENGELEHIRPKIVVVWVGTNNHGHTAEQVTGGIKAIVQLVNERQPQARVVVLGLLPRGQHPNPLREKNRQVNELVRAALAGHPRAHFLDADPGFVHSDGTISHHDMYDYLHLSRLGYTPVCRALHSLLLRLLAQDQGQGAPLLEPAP
Fam108B inh: counter-screen for RBBP9 inhibitors: inhibitors of mouse Fam108B; inhibition, % at 9.51 µM; AID 1947; recombinant Fam108B, FP-Rh probe fluorescence polarization; actives 0.33% (n = 300,000);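 active = inhibition above the screen mean inhibition plus 3 SD, computed separately per campaign, cut at about 18% in these data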;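 note: inhibitors lower polarization as less probe binds the enzyme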
PAFAH1B2 FP inh: PAFAH1B2 (human) inhibition; inhibition, % at 3.39 µM; recombinant PAFAH1B2, FP-rhodamine activity probe, fluorescence polarization; actives 1.2% (n = 340,000); AID 492953; P68402;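 active = inhibition above the mean of all tested compounds plus 3 SD, cut at about 24% in these data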;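 note: 0% = enzyme with DMSO and 100% = wells lacking PAFAH1B2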
Target sequence (P68402 whole entry, looked up): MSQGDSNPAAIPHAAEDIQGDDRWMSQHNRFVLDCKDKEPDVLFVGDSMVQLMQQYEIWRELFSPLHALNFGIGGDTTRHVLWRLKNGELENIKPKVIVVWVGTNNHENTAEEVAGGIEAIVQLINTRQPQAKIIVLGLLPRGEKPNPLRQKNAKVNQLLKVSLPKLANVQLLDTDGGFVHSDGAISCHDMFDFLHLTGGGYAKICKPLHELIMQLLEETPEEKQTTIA
pPAFAH FP inh: inhibitors of human plasma PAF acetylhydrolase (pPAFAH). inhibition, % at 3.39 µM. recombinant pPAFAH, FP-rhodamine probe fluorescence polarization. actives 1.5% (n = 330,000);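 active = inhibition above the mean inhibition across the screen plus 3 SD, cut at about 25% in these data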;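 note: inhibitors block binding of the rhodamine activity-based probe so polarization drops; 0% = enzyme with DMSO and 100% = wells lacking pPAFAH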
* = called active by the depositor; nt = not tested or not shown. In the library only some 2.9% were active in any assay of this set; here they are far more common.

SMILES	PAFAH2 inh	PME-1 inh	PAFAH1B3 inh	Fam108B inh	PAFAH1B2 FP inh	pPAFAH FP inh
COc1ccc(CNC(=O)CN(C(=O)c2csnn2)c2cccc3ccccc23)cc1	-2.6	2.5	-7.1	-4.1	12.0	6.0
CC(C)n1nc(C(=O)Nc2ccc3c(c2)OCO3)c2ccccc2c1=O	1.9	0.2	4.7	nt	5.2	0.2
COc1ccc(/C=C2\Oc3cc(OC(=O)N4CCOCC4)ccc3C2=O)cc1	11.6	-0.6	6.9	2.5	4.8	27.0*
CCc1nnc(NC(=O)C23CC4CC(CC(C4)C2)C3)s1	8.6	-3.6	6.0	2.2	29.5*	4.9
Cc1ccc(NC(=O)CCSCCC(=O)Nc2ccc(C)c(C)c2)cc1C	-15.0	-4.5	-7.9	-5.8	28.6*	4.5
O=C(COC(=O)c1ccc(S(=O)(=O)N2CCCC2)cc1)NCc1ccco1	-4.2	0.6	16.4	4.1	3.4	11.2
O=C(NC(=S)NCc1ccccc1Cl)c1cccs1	-0.9	nt	-0.1	nt	-5.8	26.8*
CC1=C(C(=O)OCC(Br)(Br)Br)C(c2cccc([N+](=O)[O-])c2)NC(=O)N1CCCC(=O)O (stereo not given)	-1.6	9.2	-7.0	0.2	92.0*	-3.1
CN(CC(=O)Nc1ccccc1Cl)C(=O)COC(=O)c1ccc([N+](=O)[O-])s1	34.4*	nt	48.1*	nt	19.2	10.2
CCOc1ccc(N(CC(=O)NCc2ccc(OC)cc2)S(=O)(=O)c2c(C)[nH]c(=O)[nH]c2=O)cc1	1.3	-1.1	8.1	1.5	4.0	-1.4
CCOC(=O)C1Nc2ccc(C)cc2C2C=CCC12 (stereo not given)	8.3	9.2	3.7	2.3	-0.6	21.6
COc1ccc(C(C)(C)C)cc1NC(=O)CSc1ncn[nH]1	1.9	nt	8.2	nt	7.7	nt
CC/C(=N\NC(=O)c1nnn(-c2nonc2N)c1-c1cccs1)c1ccccc1	0.6	15.4	3.9	4.2	5.4	5.3
CSc1ccc(S(=O)(=O)NCCSC(C)(C)C)cc1	13.6	-5.4	-2.6	2.3	8.0	27.9*
O=C1N[C@H](Cc2ccccc2)COC(=O)[C@H](Cc2ccc(F)cc2)CC/C=C/C[C@@H]1CC(=O)N(CCO)Cc1ccccc1	5.2	nt	5.5	nt	10.1	5.5
Cc1[nH]c2ccccc2c1C(=O)C(=O)NC1CC1	1.3	3.1	3.4	2.4	3.4	28.0*
Cc1cccc(NC(=O)CSc2nc(C3CC3)nc3ccccc23)c1	-11.7	3.8	-1.5	0.6	5.5	3.4
O=C(O)c1ccccc1NS(=O)(=O)c1ccc(NN=Cc2ccccc2F)c([N+](=O)[O-])c1	7.0	nt	8.3	nt	15.4	51.1*
COc1ccccc1C(=O)COC(=O)c1c(-c2ccccc2)noc1C	-8.4	-0.2	3.1	2.3	2.6	3.7
CC(C)NC(=O)NC(=O)COC(=O)/C=C/c1ccc2c(c1)OCO2	7.0	-6.0	4.9	1.2	2.5	-3.5
Cc1nc(-c2cccc(S(=O)(=O)N3CCC(C)CC3)c2)cs1	3.2	8.2	0.9	3.0	30.2*	1.1
COc1ccccc1CCC(=O)OCC(=O)Nc1cccc(S(=O)(=O)N2CCCCC2)c1	7.3	2.8	-2.0	-15.1	1.2	16.6
CC(C)(C)N1CC(OC(N)=O)C1	-1.6	-1.2	2.4	4.8	2.1	2.5
Oc1ccccc1/C=N/Nc1nc2ccccc2o1	29.4	20.7	9.2	4.8	8.9	3.4
CC(C)(C)c1ccc(C(=O)NCCC(=O)NNC(=O)COc2ccccc2F)cc1	-7.7	nt	3.7	nt	25.3*	2.2
SMILES	PAFAH2 inh	PME-1 inh	PAFAH1B3 inh	Fam108B inh	PAFAH1B2 FP inh	pPAFAH FP inh
Oc1ccc(NCc2ccccc2OCc2ccccc2F)cc1	4.1	25.5	11.0	10.2	4.1	31.4*
COc1cc(OC)c(OC)cc1/C=C1\Oc2cc(OS(C)(=O)=O)ccc2C1=O	-1.9	-5.4	0.1	-0.5	0.5	7.0
O=C1N[C@@H](Cc2c[nH]c3ccccc23)COC(=O)[C@@H](Cc2ccc(F)cc2)C/C=C\C[C@H]1CC(=O)N(CCO)Cc1ccccc1	4.0	nt	5.2	nt	15.2	28.5*
COc1ccccc1NC(=O)C(=O)/C=C(\O)c1ccccc1	11.8	2.6	-1.2	-2.8	4.9	5.9
CCOC(=O)Cn1c(=O)oc2cc(S(=O)(=O)Nc3cccc(C)c3)ccc21	7.2	3.6	-5.6	1.1	3.1	25.8*
Cc1ccc(N2CCN(c3ncccc3[N+](=O)[O-])CC2)c(C)c1	1.1	-0.7	12.0	2.7	0.4	8.6
CCC1C/C(=C/c2ccco2)C(=O)/C(=C/c2ccco2)C1 (stereo not given)	nt	-4.4	nt	-4.4	nt	36.7*
Cc1cc(=O)[nH]c(SCC(=O)Nc2nc3ccccc3s2)n1	8.2	1.5	5.0	-1.0	0.2	1.6
Cc1ccccc1NC(=O)CSc1nc(=O)n(CCN2CCOCC2)c2c1CCCC2	1.7	4.7	6.1	0.5	5.7	1.2
CC(=O)Nc1ccc(S(=O)(=O)N2c3ccc(F)cc3CCC2C)cc1 (stereo not given)	2.5	2.1	-0.3	-1.7	9.1	3.8
O=C(O)c1cc(NS(=O)(=O)c2cccs2)cc(NS(=O)(=O)c2cccs2)c1	10.7	2.4	2.8	nt	25.5*	3.3
O=S(=O)(O)c1cc(O)c2ccc(Nc3ccccc3)cc2c1	65.8*	nt	42.5*	nt	22.4	nt
Cc1ccc(NCC(=O)N/N=C\C(Br)=C\c2ccccc2)cc1	-7.6	-0.2	14.2	-0.1	7.3	27.5*
CC1(C)CC2CC(C)(CN2S(=O)(=O)c2cccc(C(=O)OCC(N)=O)c2)C1 (stereo not given)	3.2	-1.1	1.7	3.5	28.4*	2.4
Nc1ccc2nc3c(=O)n(CCc4ccccc4)c(=O)[nH]c3nc2c1	nt	39.5*	nt	5.6	nt	16.9
CCCCN(C)C(=O)CNC(=O)c1nn(-c2ccc(OC)cc2OC)c(=O)c2ccccc12	1.0	-3.0	2.6	-2.8	6.7	3.1
CCOC(=O)c1ccc(-n2c(CCC(=O)O)ccc2-c2ccc(F)cc2)cc1	6.0	-0.8	9.4	-6.3	3.2	4.3
COc1ccc(C2NC(=O)NC(C)=C2C(=O)OC2CCC(C)CC2)cc1 (stereo not given)	-3.4	nt	3.5	nt	9.0	nt
Nc1ccc2c(O)cc(S(=O)(=O)O)cc2c1	53.5*	nt	60.4*	nt	37.2*	nt
COc1ccc(N=Nc2ccc(O)c3ncccc23)cc1	-3.8	8.0	7.5	3.5	-2.8	30.9*
O=S(=O)(c1ccc(F)cc1)n1cnc2ccccc21	5.1	-0.5	14.4	2.8	25.8*	-6.1
Cc1[nH]c(C)c(S(=O)(=O)NCCc2ccccc2)c1C(=O)N1CCCCC1	6.4	0.2	9.3	0.6	5.3	4.3
